In the library only some 11% were active in any assay of this set; here they are far more common.
G9a block: qHTS Assay for Inhibitors of Histone Lysine Methyltransferase G9a; Histone-lysine N-methyltransferase EHMT2 (Homo sapiens), Q96KQ7; G9a H3K9 monomethylation, AlphaScreen, 2 h; Potency, µM (highest dose often 102 µM), without a hit: at the top dose activity, negative = inhibition, usual class: inhibitors; actives 8.8% (n = 350,000); AID 504332, 2011; note: potency is the fitted concentration of half-maximal effect; nearly all actives have a fitted effect of over 75% in size
Target sequence (Q96KQ7 913-1193 limits assumed): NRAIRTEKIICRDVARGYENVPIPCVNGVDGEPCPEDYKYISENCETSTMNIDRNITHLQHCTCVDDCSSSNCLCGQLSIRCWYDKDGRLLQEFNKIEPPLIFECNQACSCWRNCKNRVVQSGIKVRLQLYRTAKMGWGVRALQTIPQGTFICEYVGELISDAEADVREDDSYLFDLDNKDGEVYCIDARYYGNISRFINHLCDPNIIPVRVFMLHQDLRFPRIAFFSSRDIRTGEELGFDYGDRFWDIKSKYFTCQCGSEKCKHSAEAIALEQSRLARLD
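Compounds were preincubated with 20 nM G9a for 15 min, after which biotinylated H3K9 peptide (500 nM) and SAM (20 uM) started a 2 h room-temperature reaction. Monomethylated product was quantified by antibody-based AlphaScreen chemiluminescence.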
FBPA coupling cs: qHTS Assay for Inhibitors of Fructose-1,6-bisphosphate Aldolase from Giardia Lamblia: Coupling assay counterscreen; activity change, negative = inhibition, % at 58.2 µM, hits read low; coupling enzyme system counterscreen, AmpLite Red fluorescence; actives 0.67% (n = 290,000); AID 2472, 2010; in the data active = activity change below about -30%
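Coupling enzymes only (glyceraldehyde-3-phosphate) + compound, at 57.5 uM final, 10 min RT; add substrate/coupling/AmpLite Red mix, 20 min RT; fluorescence ex 525/em 598 nm. Actives flag coupling-system interference.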
Sfp PPTase inh: qHTS Assay for Inhibitors of Bacillus subtilis Sfp phosphopantetheinyl transferase (PPTase). 4'-phosphopantetheinyl transferase ffp (Bacillus subtilis), Q9F4F7. Biochemical Sfp PPTase activity, qHTS. Potency, µM, without a hit: largest response in the series, negative = inhibition, most hits filed as inhibitors. actives 3.5% (n = 310,000);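 note: the enzyme is Sfp with the accession as filed and its product quenches rhodamine fluorescence; potency is the fitted concentration of half-maximal effect; 0% = enzyme reaction without inhibitor and -100% = no enzyme wells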
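Reaction rates are the 30-min fluorescence difference (ex 525, em 598 nm) in wells containing 15 nM Sfp, 5 uM rhodamine-CoA and 12.5 uM BHQ-2-YbbR at pH 7.6 with 10 mM MgCl2.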
Tau fibril ThT: qHTS for Inhibitors of Tau Fibril Formation, Thioflavin T Binding. Microtubule-associated protein tau (Homo sapiens), P10636. recombinant tau K18 P301L, heparin-induced fibrillization, ThT fluorescence. Potency, µM (top dose mostly 57.4 µM), for inactives: at the highest dose activity, negative = inhibition, actives largely listed as inhibitors. actives 2.1% (n = 270,000). AID 1460, 2008; note: potency is the fitted concentration of half-maximal effect; nearly all actives have a fitted effect of over 55% in size
Target sequence (P10636 561-689 P618L limits assumed): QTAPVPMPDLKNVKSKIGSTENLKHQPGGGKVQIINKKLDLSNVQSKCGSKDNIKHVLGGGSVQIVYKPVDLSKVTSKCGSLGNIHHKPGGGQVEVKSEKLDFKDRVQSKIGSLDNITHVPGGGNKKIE
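Using a mix of unlabeled (15 uM) and Alexa 594-labeled (0.24 uM) tau K18 P301L, heparin-triggered fibrillization over 6 hr at 37 C was scored by ThT fluorescence.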
Tau FP inhib: qHTS for Inhibitors of Tau Fibril Formation, Fluorescence Polarization; Microtubule-associated protein tau (Homo sapiens), P10636; K18 P301L tau heparin fibrillization, Alexa594 FP, 6 h; Potency, µM (top dose mostly 57.7 µM), for inactives: top-dose activity, negative = inhibition, actives largely listed as inhibitors; actives 0.39% (n = 280,000); note: potency is the fitted concentration of half-maximal effect; nearly all actives have a fitted effect of over 55% in size
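Human K18 P301L fragment (15 uM unlabeled plus 0.24 uM Alexa 594-labeled) in 100 mM sodium acetate pH 7 with compound, aggregation induced by 20 uM heparin for 6 hr at 37 C. ThT (30 uM) added for 1 hr, then Alexa 594 FP read.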
Tau fluor cs: Counterscreen qHTS for Inhibitors of Tau Fibril Formation, Fluorescence Polarization; tau K18 P301L Alexa594 fluorescence, heparin fibrillization; AID 1463, 2008; actives 0.93% (n = 280,000); Potency, µM (top dose mostly 57.7 µM), for inactives: at the highest dose activity change, negative = decrease; note: potency is the fitted concentration of half-maximal effect; nearly all actives have a fitted effect of over 55% in size
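Human tau K18 P301L (15 uM unlabeled, 0.24 uM Alexa 594-labeled) in 100 mM sodium acetate pH 7 with 20 uM heparin, 6 hr at 37 C. ThT 30 uM added, 1 hr ambient; Alexa 594 FP and total fluorescence read at 555/632 nm.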
* marks the source's active call; other numbers are inactive results; ? = inconclusive; nt = no result shown; [ ] = dose if it differs, or a comment. Unless noted, calls come from the whole dose curve; as a rule, active = well fitted curve in the direction sought with a large enough effect; inconclusive = small, poorly fitted or top-dose-only effect, or another doubt; inactive = no such curve, though single readings can be large; an effect the other way counts as inactive or inconclusive. Unless noted, % is set by controls: 0 for no effect and ±100 for the full control effect.

SMILES	G9a block	FBPA coupling cs	Sfp PPTase inh	Tau fibril ThT	Tau FP inhib	Tau fluor cs
COc1ccc(Nc2ccccc2N)cc1	16µM*	0	-30%	?	?	-23%
CCOCCn1ccc2c(OCC(=O)Nc3cccc([N+](=O)[O-])c3)cccc2c1=O	12%[59 µM]	nt	nt	-17%	-11%	-28%
CCOC(=O)C1=C(O)c2ccccc2C(=O)/C1=C\c1ccc(C)cc1	2.5µM*	-51*	11µM*	14µM*	?	-16%
NC(=S)Cc1nc(-c2ccccc2)cs1	?	0	56µM*	20µM*	?	?
CC(C)OCCCN1CN(S(=O)(=O)c2cccs2)c2nc3ccccc3nc21	20µM*	-2	-5%	nt	-6%	-26%
CCOc1ccc(OCCCC(=O)N2CCN(S(=O)(=O)c3ccc(Cl)cc3)CC2)cc1	2.8µM*	nt	nt	nt	nt	nt
Cc1ccc(-n2c(CCC(=O)O)ccc2-c2cccs2)cc1C	?	14	45µM*	?	1%	-18%
NS(=O)(=O)c1ccc(-c2ccc(/C=C3\C(=O)Nc4ccccc43)o2)cc1	nt	0	12%	nt	nt	nt
CCOC(=O)C1=C(C)OC(N)=C(C#N)C1c1cc2c(cc1[N+](=O)[O-])OCO2 (stereo unspecified)	50µM*	-13	1%	28µM*	?	?
COCCN(CCOC)S(=O)(=O)c1ccc(C(=O)Nc2sc3c(c2C(N)=O)CCCCC3)cc1	35µM*	2	50µM*	5%	-11%	-17%
O=C1C=C(N(CCO)Cc2ccccc2)c2ccccc2C1=O	50µM*	-75*	2%	13µM*	?	-27%
CCC(=O)Nc1nnc(-c2cccs2)s1	-34%	2	20%	8%	-5%	11%
Cc1cccc(OCCCN2C(=O)C(=O)c3cc(C)ccc32)c1	32µM*	-9	0%	?	8%	-10%
CCCOc1ccc(N2C(=O)CC(NCCNc3ccc(S(=O)(=O)CC)cc3)C2=O)cc1 (stereo unspecified)	?	1	8%	-11%	7%	-5%
Cc1cccc(Cn2c(SCc3ccc(C(=O)NCc4ccccc4)cc3)nc3cccnc32)c1	-24%[59 µM]	nt	nt	10%	-5%	-18%
COC(=O)[C@@]1(Cc2ccc(OC)cc2)[C@H]2c3cc(C(=O)N(C)C)[nH]c3C[C@H]2CN1C(=O)c1ccccc1	50µM*	-2	-16%	-7%	1%	-13%
CCc1cc(C(=O)N2CCOCC2)c(NC2=NS(=O)(=O)c3ccccc32)s1	89µM*	-2	-26%	-9%	-8%	-8%
Cc1ccc(C)c(N(Cc2cc3ccc(C)cc3[nH]c2=O)C(=O)c2ccco2)c1	-5%[59 µM]	5	-16%	-11%	-1%	-8%
Cc1ccccc1S(=O)(=O)Cc1ccc(C(=O)N2CCN(c3ncccn3)CC2)o1	-40%[12.7 µM]	-2	0%	-10%	1%	-13%
CCC(c1nnnn1CCc1ccccc1)N(Cc1ccco1)Cc1cc2cccc(C)c2[nH]c1=O (stereo unspecified)	0%[12.7 µM]	-1	1%	?	6%	-9%
COc1ccccc1CNC(=O)COCc1cc(-c2ccc3c(c2)OCO3)on1	-2%[59 µM]	nt	nt	-16%	7%	-11%
CC(C)c1nnc(NC(=O)Cc2cccs2)s1	4%[59 µM]	1	6%	-2%	14%	5%
CC1CCN(C(=S)c2cn(Cc3ccc(F)cc3)c3ccccc23)CC1	1%	0	14%	-3%	-2%	-17%
CCC(=O)Nc1sc(Cc2ccccc2)c(C)c1C(N)=O	nt	4	?	-18%	-7%	-26%
COc1ccc(C(=O)Nc2ccc(-c3nnn(CC(=O)N4CCN(C(=O)c5ccco5)CC4)n3)cc2)cc1	50µM*	-4	20%	?	?	-11%
SMILES	G9a block	FBPA coupling cs	Sfp PPTase inh	Tau fibril ThT	Tau FP inhib	Tau fluor cs
O=C(Nc1ccc(F)cc1F)c1cc2c(=O)n3ccccc3nc2s1	-24%[59 µM]	nt	nt	-5%	-13%	-7%
CCC(C)NCCOc1ccc(Br)cc1 (stereo unspecified)	13µM*	4	-6%	-2%	4%	-3%
CCCC[n+]1c(C)sc2cc(OC)ccc21	?	1	6.3µM*	?	2%	-7%
Cc1nc(N)sc1-c1csc(NCc2ccccc2)n1	10µM*	-27	40µM*	20µM*	?	?
COC(=O)CCCCCN1C(=O)/C(=C\c2ccncc2)SC1=S	10µM*	0	-3%	?	0%	?
O=C(CSCC(=O)Nc1cccc2ccccc12)Nc1cccc2ccccc12	nt	-8	8%	nt	9%	?
CC1CCc2sc(C(=O)N(C)CC(=O)Nc3ccc(N4CCOCC4)cc3)cc2C1 (stereo unspecified)	35µM*	0	-2%	nt	nt	nt
CSc1nnc(-c2ccc([N+](=O)[O-])cc2)o1	?	2	5%	?	-6%	0%
CCN1CCN(C(=O)c2cnn(-c3ccc(F)cc3F)c2C2CCN(C(=O)OC(C)(C)C)CC2)CC1	-8%[59 µM]	nt	nt	3%	-2%	-2%
CCOc1ccc(S(=O)(=O)Nc2cccc(C(=O)N(C)CC(=O)Nc3cccc(OC)c3)c2)cc1	6%[0.501 µM]	nt	nt	nt	nt	nt
Cc1ccc(S(=O)(=O)N2CCN(Cc3cccnc3)CC2)cc1	-15%	nt	12%	nt	nt	nt
CCOC(=O)c1c(C)[nH]c(C)c1C(=O)COC(=O)C1CCCN1S(=O)(=O)c1ccccc1F (stereo unspecified)	50µM*	1	1%	-8%	0%	-11%
CCCS(=O)(=O)N1CCC(C(=O)NCCC(C)C)CC1	-28%	3	14%	-5%	1%	-3%
O=C(Nc1ccc2c(c1)OCO2)c1ccc(N2CCCC2)c([N+](=O)[O-])c1	10µM*	-4	-3%	13µM*	17%	?
COc1ccc(CN(CC2CCCO2)C(=O)CN2C(=O)COc3ccccc32)cc1OC (stereo unspecified)	34%[59 µM]	4	-14%	8%	5%	1%
